Our source for the Potency and outcome values is PubChem BioAssay (Tox21).

The nature of assay [1]: qHTS assay to identify small molecule antagonists of the androgen receptor (AR) signaling pathway using the MDA cell line in the presence of 0.5 nM R1881 - cell viability counter screen (AID 1259242). Further: nearly all actives have a fitted effect of over 45% in size. Further: potency means the concentration at half of the fitted maximal effect. The gist of the method:
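Counter screen for cytotoxicity run in the same wells as the AR antagonist reporter screen: MDA-kb2 cells were treated 16 hr with test compounds and 0.5 nM R1881, then live-cell protease activity was measured by fluorescence.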

For assay [2], the target named is Androgen receptor (Homo sapiens) (UniProt P10275). The experiment in a line: qHTS assay to identify small molecule antagonists of the androgen receptor (AR) signaling pathway using the MDA cell line in the presence of 0.5 nM R1881 (AID 1259243). Further: nearly all actives have a fitted effect of over 50% in size. Further: potency means the concentration at half of the fitted maximal effect. The gist of the method: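 Luciferase luminescence is the read-out: compounds are tested for suppressing 0.5 nM R1881-driven MMTV reporter activity in MDA-kb2 cells after 16 hr at 37C.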
Sequence of Androgen receptor (Homo sapiens) (P10275 whole entry, looked up): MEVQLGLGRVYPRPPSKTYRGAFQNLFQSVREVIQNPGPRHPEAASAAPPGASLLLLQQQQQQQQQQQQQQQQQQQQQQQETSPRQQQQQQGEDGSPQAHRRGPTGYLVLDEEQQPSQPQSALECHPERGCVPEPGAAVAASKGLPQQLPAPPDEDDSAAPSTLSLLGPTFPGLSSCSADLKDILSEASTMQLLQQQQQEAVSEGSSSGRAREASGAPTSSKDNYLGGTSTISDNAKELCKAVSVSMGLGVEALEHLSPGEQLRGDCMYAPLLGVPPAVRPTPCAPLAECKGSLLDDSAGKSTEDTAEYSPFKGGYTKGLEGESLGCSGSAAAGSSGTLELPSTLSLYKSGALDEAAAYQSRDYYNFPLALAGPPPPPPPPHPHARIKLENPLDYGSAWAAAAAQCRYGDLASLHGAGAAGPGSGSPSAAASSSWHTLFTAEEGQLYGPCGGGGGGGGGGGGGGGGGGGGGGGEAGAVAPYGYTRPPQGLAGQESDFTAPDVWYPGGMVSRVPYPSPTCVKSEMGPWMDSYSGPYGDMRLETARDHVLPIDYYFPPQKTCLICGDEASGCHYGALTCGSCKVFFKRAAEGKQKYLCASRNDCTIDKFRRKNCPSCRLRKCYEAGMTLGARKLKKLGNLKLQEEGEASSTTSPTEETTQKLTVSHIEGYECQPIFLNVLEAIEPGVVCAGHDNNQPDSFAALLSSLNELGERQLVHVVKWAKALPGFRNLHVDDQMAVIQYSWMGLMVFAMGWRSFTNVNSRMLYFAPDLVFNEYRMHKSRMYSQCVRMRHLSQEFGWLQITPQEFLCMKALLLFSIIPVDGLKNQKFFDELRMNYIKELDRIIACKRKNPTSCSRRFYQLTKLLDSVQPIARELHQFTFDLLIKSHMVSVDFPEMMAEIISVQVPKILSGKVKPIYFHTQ

The target of assay [3] is Estrogen receptor (Homo sapiens) (UniProt P03372). The experiment in a line: qHTS assay to identify small molecule antagonists of the estrogen receptor alpha (ER-alpha) signaling pathway using the BG1 cell line in the presence of 0.1 nM 17-beta-estradiol (AID 1259244). Further: nearly all actives have a fitted effect of over 50% in size. Further: potency means the concentration at half of the fitted maximal effect. The method in brief: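 Cells: VM7Luc4E2, endogenous ER-alpha, 4x ERE-luc stable. Pre-culture 5 d, phenol red-free, charcoal-stripped FBS. Plated 24 h, compound + E2 0.1 nM final, 22 h 37C/5% CO2. Readout ONE-Glo luminescence.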
Sequence of Estrogen receptor (Homo sapiens) (P03372 whole entry, looked up): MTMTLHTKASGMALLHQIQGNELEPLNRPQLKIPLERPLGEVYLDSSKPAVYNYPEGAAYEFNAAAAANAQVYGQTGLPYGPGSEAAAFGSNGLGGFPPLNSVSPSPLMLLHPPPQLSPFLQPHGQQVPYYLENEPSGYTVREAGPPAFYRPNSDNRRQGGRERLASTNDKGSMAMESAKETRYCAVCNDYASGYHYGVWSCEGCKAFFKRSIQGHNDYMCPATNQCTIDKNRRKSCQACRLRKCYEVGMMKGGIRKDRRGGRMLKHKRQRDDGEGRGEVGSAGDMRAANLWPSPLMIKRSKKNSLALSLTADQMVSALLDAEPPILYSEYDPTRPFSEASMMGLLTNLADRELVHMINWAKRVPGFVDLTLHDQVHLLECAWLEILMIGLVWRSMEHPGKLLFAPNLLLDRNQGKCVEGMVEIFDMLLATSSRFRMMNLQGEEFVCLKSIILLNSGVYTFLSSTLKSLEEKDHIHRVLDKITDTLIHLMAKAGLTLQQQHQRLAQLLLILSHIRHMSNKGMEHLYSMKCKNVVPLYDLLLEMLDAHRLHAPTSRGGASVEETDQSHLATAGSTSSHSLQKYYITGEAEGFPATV
A general note: Quantitative high-throughput screening tests each substance at several concentrations.

Assay [4] is described as follows: qHTS assay to identify small molecule HDAC inhibitors (AID 1259364). Further: nearly all actives have a fitted effect of over 45% in size. Further: potency means the concentration at half of the fitted maximal effect. The method in brief:
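Luminescence from a cell-permeant luminogenic class I/II HDAC substrate reports endogenous deacetylase activity in intact HCT-116 cells treated with compounds for 2 h.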

Assay [5] in a line: qHTS assay to identify small molecule HDAC inhibitors - cell viability counter screen (AID 1259365). Further: series mostly up to about 92 µM; nearly all actives have a fitted effect of over 50% in size. The method in brief:
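HCT-116 wild-type, overnight attachment; 2hr drug exposure, 37C; CellTiter-Glo luminescent ATP readout after 30min RT.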

A short description of assay [6]: qHTS assay to identify small molecule agonists of the sonic hedgehog signaling (Shh) pathway - cell viability counter screen (AID 1259366). Further: nearly all actives have a fitted effect of over 50% in size. Further: potency means the concentration at half of the fitted maximal effect. The method in brief: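 Compounds in DMSO were pin-transferred onto 3T3 Gli1-Luc cells that had settled 4hr; plates then stood 24hr at 37C and 5% CO2. One hour before the end, CellTiter-Fluor was added and fluorescence recorded.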

Assay [7] can be described thus: qHTS assay to identify small molecule antagonists of the sonic hedgehog signaling (Shh) pathway - cell viability counter screen (AID 1259367). Further: nearly all actives have a fitted effect of over 55% in size. Further: potency means the concentration at half of the fitted maximal effect. The method in brief: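 After a 4 hr settling period, 3T3 Gli1-Luc cells were treated with DMSO-dissolved chemicals and conditioned medium, kept 24 hr at 37C in 5% CO2, and assayed for viability by CellTiter-Fluor fluorescence following 1 hr reagent incubation.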

The nature of assay [8]: qHTS assay to identify small molecule agonists of the sonic hedgehog signaling (Shh) pathway (AID 1259368; calls by dose curve;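 further: NIH/3T3-derived 3T3Gli1-Luc cells carrying a stable Gli1-driven firefly luciferase reporter; series mostly up to about 92 µM; nearly all actives have a fitted effect of over 15% in size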). The gist of the method: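 3T3Gli1-Luc (NIH/3T3 clone, stable Gli1-Luc); 4 hr pre-incubation, then cpd in DMSO 24 hr, 37 C/5% CO2; luciferase reagent 30 min RT; luminescence.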
Assay [9] can be described thus: qHTS assay to identify small molecule antagonists of the sonic hedgehog signaling (Shh) pathway (AID 1259369; calls by dose curve; further: nearly all actives have a fitted effect of over 45% in size; further: potency means the concentration at half of the fitted maximal effect). The gist of the method:
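3T3Gli1-Luc, conditioned-medium-stimulated, 24hr cpd, 37C/5% CO2; Gli1-driven firefly Luc luminescence after 30min RT with luciferase reagent. Cells plated 4hr before cpd.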

Assay [10] is described as follows: qHTS assay to identify small molecule phospholipidosis (PLD) inducers (AID 1259344; active means well fitted curve in the direction sought with a large enough effect; an effect the other way counts as inactive or inconclusive). The method in brief:
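HepG2 cells grown on collagen I take up LipidTOX Red while exposed to compound for 24 h; after fixation they are imaged at 20x and pit metrics are extracted.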

Values joined by “and” are separate entries in the source; they are usually repeats but may differ in a detail not shown here. Equal values may be shown once. Records with an inconclusive call do not appear. More than one record can exist for a structure, and the calls need not agree. Active and inactive are the calls of the source. Unless noted, the call rests on the fitted dose curve; in most records, active means well fitted curve in the direction sought with a large enough effect in the repeat runs; inconclusive means weak or mixed curves; inactive means no such curve, though single readings can be large; an effect the other way counts as inactive or inconclusive.

Take `Cc1ccc(C)c(O)c1C`: the Potency result in assay [1], in [2], in assay [3], in [4], in assay [6] and in [7] was “inactive” throughout. Besides, the Potency result in [8] and in assay [9] was “inactive” throughout. Moreover, the compound was classed as inactive in assay [5].
For the compound `Cn1cnc([N+](=O)[O-])c1Sc1ncnc2nc[nH]c12`, the Potency entry in assay [1], in assay [3], in assay [10], in [4] and in [8] was “inactive” in each case. For the same compound, in [5], the call was inactive. Further, the figures for the Potency in assay [7] and in assay [9] were 19.2 µM (active) and 30.4 µM (active), respectively.
On to `C=C(C)C1CC=C(C)CC1` (stereo not given), for which the Potency result in assay [1], in [3], in assay [10], in assay [4], in assay [6] and in assay [7] was “inactive” in each case. The Potency result in [8] and in assay [9] was “inactive” in each case. Besides, the result in assay [5] was inactive.
For the compound `CN(C)CCN(Cc1cccs1)c1ccccn1`, the Potency entry in assay [1], in assay [3], in assay [10], in [4], in assay [6] and in assay [7] was “inactive” each time. Also, the Potency result in assay [8] and in assay [9] was “inactive” each time. The compound was classed as inactive in [5].
Regarding `CC(C)(C)NC(=O)[C@H]1CC[C@H]2[C@@H]3CC[C@H]4NC(=O)C=C[C@]4(C)[C@H]3CC[C@]12C`, the Potency entry in assay [1], in [3], in assay [10], in [4], in assay [6] and in assay [7] was “inactive” in each case. The Potency result in [8] is “inactive”. Moreover, the outcome in assay [5] was inactive. Further, the Potency in assay [9] is 2.7 µM (active) and inactive.
`C#C[C@]1(O)CC[C@H]2[C@@H]3CCc4cc(OC)ccc4[C@H]3CC[C@@]21C`: the Potency result in assay [1], in [3], in assay [10], in assay [4], in [6] and in assay [7] was “inactive” throughout. The Potency result in [8] and in assay [9] was “inactive” each time. In addition, the compound was classed as inactive in [5].
For the compound `Nc1ncn([C@@H]2O[C@H](CO)[C@@H](O)[C@H]2O)c(=O)n1`, the Potency result in [1], in assay [3], in assay [10], in [4], in assay [6] and in assay [8] was “inactive” in each case. Also, the Potency in assay [2] was 4.33 µM (active) and 3.76 µM (active); in [9] it was 13.7 µM (active).
In the case of `CC(=O)Oc1ccccc1C(=O)Nc1ncc([N+](=O)[O-])s1`, the Potency in [1] was 11.1 µM (active) and 11.9 µM (active); in assay [4], 197 nM (active) and 473 nM (active); in assay [6] it was 22.1 µM (active) and 26.6 µM (active); in assay [7], 24.8 µM (active) and 26.6 µM (active); in assay [9], 9.88 µM (active) and 18.8 µM (active). Besides, the Potency result in [3], in assay [10] and in [8] was “inactive” in each case. For the same compound, the result in [5] was inactive.
As to `O=CCCCC=O`, the Potency result in assay [1], in assay [3], in assay [10], in [4], in assay [6] and in assay [7] was “inactive” throughout. Moreover, the Potency result in assay [8] and in [9] was “inactive” each time. Besides, in [5], the call was inactive.
On to `COc1ccc(OC)c(C(O)CNC(=O)CN)c1` (stereo not given), for which the Potency entry in assay [1], in [3], in assay [10], in assay [4], in assay [6] and in assay [7] was “inactive” each time. For the same compound, the Potency entry in assay [8] and in assay [9] was “inactive” each time. Moreover, the outcome in assay [5] was inactive.
With `O=C(Nc1ccc(Cl)cc1)Nc1ccc(Cl)c(Cl)c1`, the Potency is 21.7 µM (active) and 23.7 µM (active) in assay [1]; 17.1 µM (active) and 13.7 µM (active) and 13.3 µM (active) in [2]; 21.6 µM (active) and 12.2 µM (active) and 16.8 µM (active) in assay [3]; 12.1 µM (active) and inactive in assay [9]. Moreover, the Potency result in assay [10], in assay [4], in assay [6], in assay [7] and in assay [8] was “inactive” in each case.
In the case of `C#C[C@]1(O)CC[C@H]2[C@@H]3CCC4=Cc5oncc5C[C@]4(C)[C@H]3CC[C@@]21C`, the Potency result in assay [1], in assay [10], in [4], in assay [6], in [7] and in assay [8] was “inactive” each time. Further, the Potency is 30.6 µM (active) in assay [3]; 2.17 µM (active) and 11.9 µM (active) in [9].
For the compound `Cc1cccc(N(C)C(=S)Oc2ccc3ccccc3c2)c1`, the Potency entry in [1], in [3], in assay [10], in assay [4], in [6] and in assay [7] was “inactive” throughout. The Potency entry in assay [8] was “inactive”. Further, the Potency in [9] is 30.6 µM (active).
Take `CC(C(=O)O)c1cccc(C(=O)c2ccccc2)c1` (stereo not given): the Potency entry in [1], in assay [3], in [10], in assay [4], in assay [6] and in assay [7] was “inactive” throughout. Moreover, the Potency entry in assay [8] and in [9] was “inactive” in each case. Besides, in assay [5], the call was inactive.
For `CCCCC(CC)COC(=O)c1ccc(N(C)C)cc1` (stereo not given), the Potency result in [1], in assay [3], in assay [10], in [4], in assay [6] and in assay [7] was “inactive” each time. Besides, the Potency result in assay [8] and in assay [9] was “inactive” in each case. Besides, the result in [5] was inactive.
With `CCOCCOCCO`, the Potency entry in [1], in assay [2], in [4], in assay [6], in assay [7] and in assay [8] was “inactive” each time. In [9], the Potency entry is “inactive”. In assay [5], the compound was called inactive.
Turning to `Nc1ncnc2nc[nH]c12`, the Potency result in assay [1], in [3], in assay [10], in assay [4], in assay [6] and in assay [7] was “inactive” in each case. Further, the Potency entry in assay [8] and in assay [9] was “inactive” throughout.
For the compound `CN1C(C(=O)Nc2ccccn2)=C(O)c2ccccc2S1(=O)=O`, the Potency entry in assay [1], in [3], in assay [10], in assay [4], in assay [6] and in assay [7] was “inactive” throughout. Also, the Potency result in assay [8] and in assay [9] was “inactive” throughout. The call in assay [5] was inactive.
Consider `CCCCCCCCCCCO`, for which the Potency entry in assay [1], in assay [3], in [4], in [6], in [7] and in [8] was “inactive” throughout. For the same compound, the Potency result in [9] was “inactive”. The compound was called inactive in [5].
On to `CCC(C)OC(=O)c1ccc(O)cc1` (stereo not given), for which the Potency result in assay [1], in assay [3], in assay [6], in assay [7], in assay [8] and in [9] was “inactive” each time.
In the case of `c1cc(N(CC2CO2)CC2CO2)ccc1OCC1CO1` (stereo not given), the Potency entry in [1], in [3], in [4] and in assay [8] was “inactive” in each case. In addition, the result in assay [5] was inactive. The Potency in assay [6] is 61.1 µM (active); in assay [7], 27.3 µM (active); in assay [9] it was 3.44 µM (active) and 9.69 µM (active).
Regarding `CCCCNS(=O)(=O)c1ccccc1`, the Potency result in assay [1], in [3], in [4], in [6], in assay [7] and in assay [8] was “inactive” each time. For the same compound, the Potency result in [9] was “inactive”.
